In paper PMC8769072, “Proteome‐scale mapping of binding sites in the unstructured regions of the human proteome” (Molecular Systems Biology, 2022):

B1: BRD4, O60885 (peptide)
chain: VPVLEPQLPGSVFDPI
B2: ARID4A, P29374 (peptide)
chain: FERENEGMPSLIAESN
B3: I3L1I5 (peptide)
chain: TPPVQGLEPPVLEAME
B4: DSG1, Q02413 (peptide)
chain: GMLEMPDLRDGSNVIV
B5: SGMS1, Q86VZ5 (peptide)
chain: MPELERSQYPMEWGKT
B6: LPIN1, Q14693 (peptide)
chain: HSTGEQPPQLSLATRV
B7: TMEM171, Q8WVE6 (peptide)
chain: ENPPSYYSIFNYGRTP
B8: HOMEZ, Q8IX15 (peptide)
chain: EQALPPHLEPAWPQGL
B9: ZSCAN4, Q8NAM6 (peptide)
chain: DSINPPALVHVHMQGQ
B10: PDPK1, O15530 (peptide)
chain: QQTPPKLTAYLPAMSE
B11: LZTS1, Q9Y250 (peptide)
chain: VDFDPSTPPKLMPFSN
B12: ZNF165, P49910 (peptide)
chain: NESENSRSMPKLEIFE
B13: PPRC1, Q5VV67 (peptide)
chain: QLLMPTLESETEAAVP
B14: AATK, Q6ZMQ8 (peptide)
chain: QGSGPGEVLPPLLQLE
B15: ZHX1, Q9UKY1 (peptide)
chain: LISDLDEGPPVLTPVE
B16: ETAA1, Q9NY74 (peptide)
chain: DMPELFPSKTAHVTDQ
B17: ABI1, Q8IZP0 (peptide)
chain: PPMPQLTPQIPLTGFV
B18: UBN2, Q6ZU65 (peptide)
chain: EPEYPREPPRLEPQPY
B19: MORC4, Q8TE76 (peptide)
chain: QMPRLVAEESNRGSTT
B20: SLAIN1, Q8ND83 (peptide)
chain: MPNLARMPSTTAISSN
B21: SETBP1, Q9Y6X0 (peptide)
chain: DSRDQMPVLEKAIDLP
B22: ZBTB38, Q8NAP3 (peptide)
chain: EEETKEMPKLQAELAD
B23: SETBP1, Q9Y6X0 (peptide)
chain: SELKTMPNLQPISALP
B24: C2orf81, A6NN90 (peptide)
chain: MPQLDAAGDRLELRSE
B25: ATAD2B, Q9ULI0 (peptide)
chain: EGIPVLEAQNGKLEVV
B26: MYOCD, Q8IZQ8 (peptide)
chain: SAISEVTQPPSYEDAV
B27: PPP1R35, Q8TAP8 (peptide)
chain: ELEMPVLKSSLALGLE
B28: SEC16A, O15027 (peptide)
chain: SLQNPPVLIAQPDHSY
B29: MLXIPL, Q9NP71 (peptide)
chain: SPPTLAPATASPPTTA
B30: SOS1, Q07889 (peptide)
chain: SMHRDGPPLLENAHSS
B31: ENO4, A6NNW6 (peptide)
chain: NQEQPTTLSMPLLMVS

Target: ZMYND11 480-602, Q15326
Sequence (Q15326 480-602): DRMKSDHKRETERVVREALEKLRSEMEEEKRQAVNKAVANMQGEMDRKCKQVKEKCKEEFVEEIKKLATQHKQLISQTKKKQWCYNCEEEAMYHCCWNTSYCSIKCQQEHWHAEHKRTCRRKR

| Binder | selected by phage display |
| --- | --- |
| B1 | confidence 2 (active) |
| B2 | confidence 2 (active) |
| B3 | confidence 4 (active) |
| B4 | confidence 3 (active) |
| B5 | confidence 2 (active) |
| B6 | confidence 3 (active) |
| B7 | confidence 3 (active) |
| B8 | confidence 4 (active) |
| B9 | confidence 3 (active) |
| B10 | confidence 2 (active) |
| B11 | confidence 2 (active) |
| B12 | confidence 3 (active) |
| B13 | confidence 4 (active) |
| B14 | confidence 2 (active) |
| B15 | confidence 4 (active) |
| B16 | confidence 2 (active) |

| Binder | selected by phage display |
| --- | --- |
| B17 | confidence 2 (active) |
| B18 | confidence 2 (active) |
| B19 | confidence 3 (active) |
| B20 | confidence 2 (active) |
| B21 | confidence 2 (active) |
| B22 | confidence 4 (active) |
| B23 | confidence 4 (active) |
| B24 | confidence 2 (active) |
| B25 | confidence 2 (active) |
| B26 | confidence 3 (active) |
| B27 | confidence 4 (active) |
| B28 | confidence 2 (active) |
| B29 | confidence 2 (active) |
| B30 | confidence 2 (active) |
| B31 | confidence 2 (active) |
